p53 PUMA act – mutant p53 pathway reactivation; activation, % at 9.98 µM; SW480 PUMA-promoter luciferase; hit rate 1.5% among 28,000; in the data active means activation above about 52%
STK33 kin inh – blocks human STK33 kinase activity. inhibition, % at 12.5 µM. ADP-Glo luminescence, MBP substrate. Q9BYT3. hit rate 0.44% among 27,000; in the data active means inhibition above about 20%
Target sequence (Q9BYT3 whole entry, looked up): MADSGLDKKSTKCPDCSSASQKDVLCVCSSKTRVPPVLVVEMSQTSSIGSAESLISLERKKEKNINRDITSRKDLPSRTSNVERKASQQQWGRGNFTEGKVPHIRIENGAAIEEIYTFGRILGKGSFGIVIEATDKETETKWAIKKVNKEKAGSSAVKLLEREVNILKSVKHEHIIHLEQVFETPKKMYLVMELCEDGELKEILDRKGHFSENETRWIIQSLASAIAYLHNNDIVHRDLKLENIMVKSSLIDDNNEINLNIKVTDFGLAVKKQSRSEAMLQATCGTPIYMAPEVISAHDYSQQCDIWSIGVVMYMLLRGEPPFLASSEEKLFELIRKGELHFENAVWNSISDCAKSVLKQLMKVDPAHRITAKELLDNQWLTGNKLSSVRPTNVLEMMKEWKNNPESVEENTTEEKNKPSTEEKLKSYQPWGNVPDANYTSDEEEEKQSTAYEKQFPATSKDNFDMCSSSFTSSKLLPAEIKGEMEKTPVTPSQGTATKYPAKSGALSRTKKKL
ID4 binder – ID4 (human) binding; hit rate 1.2% among 31,000; small molecule microarray, Flag-ID4 binding, fluorescence F/B; P47928; calls only; AID 624137; call rule not given here;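 further: a binder raises fluorescence above local background on the spot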
Numbers without * were called inactive; i = inactive; ? = inconclusive; . = not tested or not shown; + = active, no number. This is a sample that favours compounds with a hit; in the whole collection about 2.1% have one here.

SMILES	p53 PUMA act	STK33 kin inh	ID4 binder
Cc1ccc(C2=NNC(=O)C(c3cn(CCC#N)c4ccccc34)C2)cc1 (stereo not given)	-15.7	6.3	i
Cc1oc2c(c1C(N)=O)CCCC2	-11.4	.	i
O=C(CCCCCCCCc1ccccc1)c1c(O)cc(O)cc1O	-6.0	-3.9	i
Cc1c(NC(=O)CN(c2cccc(F)c2)S(C)(=O)=O)c(=O)n(-c2ccccc2)n1C	4.2	-3.4	i
COc1cc(NC(=O)C(C)Oc2ccc(Cl)cc2Cl)ccc1NC(=O)c1cc2ccccc2o1 (stereo not given)	?	4.4	i
COc1cc(CO)cc(I)c1OCc1cccc(C(=O)O)c1	36.8	-1.3	i
COc1ccc(-c2nnc(SCC(=O)NC(C)(C)C)n2-c2ccccc2)cc1	3.1	0.3	i
C[C@@H]1CN([C@H](C)CO)C(=O)c2cc(-c3ccc(C(=O)N(C)C)cc3)cnc2O[C@H]1CN(C)C	.	.	+
Cc1cc(=O)oc2cc(OC(C)C(=O)Nc3sc4c(c3C(N)=O)CCCC4)ccc12 (stereo not given)	-2.0	6.3	+
Cn1c(SCC(=O)N2CCN(Cc3ccccc3)CC2)nnc1-c1ccncc1	-7.1	-0.5	+
Cc1cc(C)nc(Nc2n[nH]c(-c3cccnc3)n2)n1	73.7*	0.7	i
Cc1cnn(CCCNC(=O)NC23CC4CC(CC(C4)C2)C3)c1	9.8	-1.4	i
O=C(c1ccccc1)c1ccc(OCC(O)Cn2cnc3ccccc32)cc1 (stereo not given)	-14.1	-3.6	i
O=C(COc1ccccc1Cl)Nc1ccc(C(=O)Nc2ccccc2C(=O)O)cc1	1.4	-0.3	i
Cc1ccc(C)c(NC(=O)CSc2nnc(-c3ccc(N)cc3)n2C)c1	0.4	-2.4	i
CC(C)(C)c1ccc(OCC(=O)Nc2ccccc2C(N)=O)c(Br)c1	85.2*	-0.9	i
COc1ccc(OC(C)c2nc(-c3cccnc3)no2)cc1 (stereo not given)	-13.7	-1.6	i
COc1ccc(C(=O)Nc2ccc3nc(SCC(=O)Nc4ccccc4F)sc3c2)cc1OC	-22.9	2.4	i
NC(=O)c1ccccc1C(=O)c1ccccc1	.	-1.7	.
O=C(CC1CC1)Nc1ccc2c(c1)[C@@H]1C[C@H](CC(=O)NC3CCCC3)O[C@H](CO)[C@@H]1O2	3.6	.	+
COc1cccc2oc3c(c(=O)c12)C(C(=O)O)=CC(CO)=CO3	-2.4	4.1	.
CNC[C@@H]1Oc2ccc(NS(C)(=O)=O)cc2C(=O)N([C@@H](C)CO)C[C@@H]1C	.	-1.2	.
Cc1ccc(NC(=O)CSc2nnc(-c3ccc(C(C)(C)C)cc3)o2)c(C)c1	-7.3	-3.9	i
CC(C)CC1NC(=O)C(C)NC1=O (stereo not given)	-6.9	-5.3	i
Cc1ccc(NC(=O)CN(c2cc(Cl)c(Cl)cc2Cl)S(C)(=O)=O)cc1Cl	-44.8	-4.1	i
SMILES	p53 PUMA act	STK33 kin inh	ID4 binder
CS(=O)(=O)N(CC(=O)NC1CC1)c1ccccc1	8.9	2.7	i
FC(F)(F)C1=Nc2ccccc2N(c2ccc(Cl)c(Cl)c2)C1	.	-5.7	.
Cc1noc(C)c1S(=O)(=O)N(C)C[C@H]1Oc2ccc(NC(=O)CCCN(C)C)cc2C(=O)N([C@H](C)CO)C[C@@H]1C	5.3	.	+
COc1cc([C@H]2OC[C@H]3[C@@H]2CO[C@@H]3c2ccc3c(c2)OCO3)cc(OC)c1OC	16.2	-2.0	.
COC(=O)c1scc(C#N)c1N=CN(C)C	.	2.6	.
Cc1ccc2oc(-c3ccc(NC(=O)Cn4c(=O)oc5ccccc54)cc3)nc2c1	60.3*	5.2	i
O=C(COc1ccc(I)cc1)Nc1cccc(-c2nnc(-c3ccco3)o2)c1	79.3*	7.7	i
Cc1ccc(OCCSc2nc(C)cc(=O)[nH]2)c(I)c1	30.3	-0.2	i
CN(CC(=O)Nc1ccccc1Sc1ccccc1)S(=O)(=O)c1ccc(F)cc1	-3.2	0.6	i
O=[N+]([O-])c1ccccc1S(=O)(=O)N1CCN(Cc2cccc(OCCO)c2)CC1	.	-0.6	i
c1ccc(OCc2nc3ccccc3n2Cc2ccccn2)cc1	59.0*	-0.2	i
NC(=S)c1ccc(N2CCC(C(F)(F)F)CC2)nc1	.	-3.5	.
COc1ccccc1OCC(=O)Nc1cccc(-c2nnc(-c3ccccc3)o2)c1	94.9*	15.5	i
C=CC(C)(O)C(O)CC1C(=C)CCC2C(C)(C(=O)O)CCCC12C (stereo not given)	0.1	-2.0	i
O=C(CN1C(=O)c2ccccc2C1=O)Nc1ccc(-c2nc3ccccc3o2)cc1	28.0	8.9	i
COc1ccc(OCC(=O)Nc2sc(C)c(C)c2C(N)=O)cc1	16.1	2.9	i
C[C@H]1CN([C@@H](C)CO)C(=O)c2cc(NC(=O)Nc3ccc4c(c3)OCO4)ccc2O[C@H]1CN(C)C	-3.0	0.9	i
O=C(CCN1C(=O)c2ccccc2S1(=O)=O)NCc1ccco1	21.3	-1.7	+
COc1ccc(NCC(O)Cn2ccc3ccccc32)cc1 (stereo not given)	15.6	-1.7	i
C[C@@H]1CCCCO[C@@H](CN(C)Cc2ccncc2)[C@H](C)CN([C@@H](C)CO)C(=O)c2cc(NC(=O)Nc3ccccc3)ccc2O1	-7.7	.	i
CSCC(NS(=O)(=O)c1ccc(Br)cc1)C(=O)O (stereo not given)	-11.8	0.4	i
COc1cc(Br)c(CN(CCc2ccc(O)cc2)C(=O)C(F)(F)F)cc1O	-58.4	.	i
C=C(C)[C@@]12O[C@@H]1[C@@]1(C)C(=CC2=O)CC[C@@H](O)[C@@H]1C	.	-2.6	i
Cc1ccc(NC(=O)C(C)Oc2ccc(Cl)cc2Cl)c([N+](=O)[O-])c1 (stereo not given)	77.0*	-0.2	i
CCCN(C)C[C@H]1Oc2ncc(-c3cccc(C(=O)N(C)C)c3)cc2C(=O)N([C@H](C)CO)C[C@H]1C	.	.	i
SMILES	p53 PUMA act	STK33 kin inh	ID4 binder
Cc1ccc(C(=O)O)cc1NC(=O)CCN1C(=O)c2ccccc2C1=O	-5.3	0.2	i
COc1cccc(NC(N)=O)c1	.	-0.6	.
CCc1cccc(OCC(=O)Nc2cccc(-c3nnc(-c4ccccc4)o3)c2)c1	98.3*	6.3	i
Cc1[nH]c2ccccc2c1C(=O)CCC(=O)O	-4.4	-0.8	+
Cc1ccc(-c2nc3ccccc3o2)cc1NC(=O)COc1c(C)cc(Cl)cc1Cl	21.4	2.1	i
CSc1nc(N)n(-c2cc(Cl)cc(Cl)c2)n1	.	1.3	.
COc1cc(-c2cc(=O)c3c(O)c(OC)c(OC)c(O)c3o2)ccc1O	-52.1	65.4*	.
CNC[C@@H]1Oc2ccc(NC(=O)Nc3ccc4c(c3)OCO4)cc2C(=O)N([C@@H](C)CO)C[C@H]1C	5.1	.	+
COc1ccc(CC(=O)n2nc(-c3ccc(Cl)cc3)nc2NCc2ccco2)cc1OC	109.9*	.	i
COC(=O)c1ccc(COc2ccc3c(C)cc(=O)oc3c2)o1	62.9*	-5.0	i
C[C@H](CO)N1C[C@H](C)[C@H](CN(C)C(=O)Nc2ccc(C(F)(F)F)cc2)Oc2c(NC(=O)Nc3cccc4ccccc34)cccc2C1=O	-11.7	.	+
Cc1ccc(NC(=O)Cn2cnc3sc(C(=O)Nc4ccccc4)c(C)c3c2=O)cc1	-18.9	2.1	i
CCCN(C)C[C@H]1OCc2cn(nn2)CCCC(=O)N([C@H](C)CO)C[C@H]1C	.	.	+
COc1cc(NS(=O)(=O)c2ccc(NC(=O)c3csc(C)c3)cc2)nc(OC)n1	-8.9	0.0	i
CNC[C@H]1Oc2ccc(NC(=O)Nc3ccc4c(c3)OCO4)cc2CC(=O)N([C@@H](C)CO)C[C@@H]1C	2.8	-3.0	+
